Key:
Assay in all cases: PBM binding z-score (relative to random genomic background probes); higher = stronger binding; sequences stand for … in GC…GCGATTGACAGCGTAGAATGAAGG
[1] = tested on: RARb homodimer (NR concentration 270 nM)
Outline: (§1)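 Custom Agilent 4×180K protein-binding microarrays carried double-stranded probes. Their 34-nt variable regions held direct-repeat seeds, single-nucleotide variants, half-site ablations and random human genomic background sequences. Arrays were incubated 1 h with ligand-free nuclear receptor dimers in PBS pH 7.4, 2% milk, 0.02% Triton X-100, 1 mM DTT, 0.2 mg/mL BSA and 0.4 mg/ml salmon testes DNA. Antibodies against each partner (one per run) detected binding, and scanned fluorescence was regression-normalized. Binding z-scores use random background probes as reference.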

[2] = tested on: RARg:RXRa (NR concentration 270 nM, RXRa partner concentration 90 nM)
Outline: as §1

[3] = tested on: RARg homodimer (NR concentration 270 nM)
Outline: as §1

[4] = tested on: RXRa DBDmut IVT, anti-RXR (DBD mutation: RXRa K156A/R161A, NR concentration 90 nM)
Outline: as §1

[5] = tested on: RXRa homodimer (NR concentration 180 nM)
Outline: as §1

[6] = tested on: THRa:RXRa (NR concentration 90 nM, RXRa partner concentration 90 nM)
Outline: as §1

[7] = tested on: THRa homodimer (NR concentration 90 nM)
Outline: as §1

[8] = tested on: VDR:RXRa (NR concentration 270 nM, RXRa partner concentration 90 nM)
Outline: as §1

[9] = tested on: VDR homodimer (NR concentration 270 nM)
Outline: as §1

Sequence | PBM binding z-score [1] | PBM binding z-score [2] | PBM binding z-score [3] | PBM binding z-score [4] | PBM binding z-score [5] | PBM binding z-score [6] | PBM binding z-score [7] | PBM binding z-score [8] | PBM binding z-score [9]
CAAACTAGGTCACAGAGGTCAAATTCCGTGCGTA | 5.28 | 7.51 | 7.97 | 3.34 | 8.2 | 4.68 | 3.09 | 8.11 | 6.96
CCGACGGGGGCATAAGGTTACCATAAGCCAGCCC | 2.78 | 4.76 | 3.14 | 2.15 | 3.62 | 3.58 | 1.76 | 3.5 | 2.1
ATATCTAGGTAACAAGTTCAGTGAAAGAGAGGAC | 1.93 | 1.25 | 1.51 | 1.36 | 1.03 | 1.49 | 0.951 | 2.31 | 2.85
TTACCAAGGTGAGCAGAGGTCGTTGATCCAACTC | 2.31 | 1.68 | 1.26 | -0.0246 | 2.03 | 3.54 | 0.587 | 3.68 | 1.28
TCTCGGAGGACACGATGGTCAGAGCTTTCCAGAG | 0.682 | 0.274 | 1.24 | 0.266 | 0.00404 | 1.05 | 0.363 | -0.133 | -0.307
GGAACGAGGGCATTCGAGTTGGTAGCATGGCGAT | 0.543 | 0.787 | 0.965 | 2.93 | 0.508 | 1.87 | -0.702 | 2.35 | 2.2
CGAAGTAGGTCATCCAGGACAGTGAATACATTGA | 3.03 | 4.24 | 4.88 | 2.13 | 3.36 | 3.64 | 1.46 | – | 2.37
TCTAGTTGATCACGGAGGTCACACACGACGGGTA | 3.89 | 4.17 | 3.92 | 0.917 | 4.56 | 3.52 | 2.48 | 3.99 | 2.18
TAGTCTAGGTCATGGGCCAGTATACCACGCGAAC | 3.09 | 4.03 | 4.4 | 0.663 | 3.44 | 3.3 | 2.25 | 2.13 | 0.773
ATATGTAGGTTACATCCCGGTCATTCAGGCTATG | 2.44 | 2.92 | 1.76 | 0.814 | 1.44 | 2.18 | 1.44 | 1.79 | 1.12
TTACCCAGGTGAGCTGAGGTCGTTGATCCAACTC | 1.17 | 0.816 | 0.509 | -0.172 | 1.19 | 4.32 | 1.8 | 2.93 | 2.27
TCGAGTAGGTTAGTCTGGGCATTCAGCCAACATA | -0.367 | -0.389 | -0.417 | -0.133 | -0.273 | 0.0539 | -0.454 | -0.0618 | -0.466
TCTGCTAGGTCAGTTGGTCCGCTAACGAGCTGCC | 2.05 | 1.98 | 2.93 | 0.518 | 0.727 | 0.962 | -0.188 | 0.677 | -0.485
ATCTCTCGGTAACCAAGTTCAGTGAATGCCGAAC | 1.51 | 0.706 | 0.621 | 0.703 | 0.383 | 0.98 | 0.603 | 2.72 | 2.26
TAGCCTAGGTCATGCGGGCCAGTATCGTGTCGGC | 2.77 | 4.03 | 4.3 | 0.371 | 3.1 | 2.88 | 1.17 | – | 0.528
TCATATAGGTAAGTGCTAGGTGAAAGTCCGATCT | 0.823 | 0.114 | 0.186 | 1.23 | 0.629 | 0.873 | 0.473 | – | 0.173

Reference: the supplement of paper PMC6555819
